Among all 310,000 compounds or so, about 3,600 (1.2%) were called active.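 The calls were made as follows: active = ratio plate-corrected score three or more library SD toward inhibition, starting fluorescence score within five deviations; inactive = the rest.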 The list comes from a sample in which actives are over-represented; it also holds similar structures and randomly drawn compounds.

Anoctamin-1 (Mus musculus), sequence (Q8BHY3 whole entry, looked up): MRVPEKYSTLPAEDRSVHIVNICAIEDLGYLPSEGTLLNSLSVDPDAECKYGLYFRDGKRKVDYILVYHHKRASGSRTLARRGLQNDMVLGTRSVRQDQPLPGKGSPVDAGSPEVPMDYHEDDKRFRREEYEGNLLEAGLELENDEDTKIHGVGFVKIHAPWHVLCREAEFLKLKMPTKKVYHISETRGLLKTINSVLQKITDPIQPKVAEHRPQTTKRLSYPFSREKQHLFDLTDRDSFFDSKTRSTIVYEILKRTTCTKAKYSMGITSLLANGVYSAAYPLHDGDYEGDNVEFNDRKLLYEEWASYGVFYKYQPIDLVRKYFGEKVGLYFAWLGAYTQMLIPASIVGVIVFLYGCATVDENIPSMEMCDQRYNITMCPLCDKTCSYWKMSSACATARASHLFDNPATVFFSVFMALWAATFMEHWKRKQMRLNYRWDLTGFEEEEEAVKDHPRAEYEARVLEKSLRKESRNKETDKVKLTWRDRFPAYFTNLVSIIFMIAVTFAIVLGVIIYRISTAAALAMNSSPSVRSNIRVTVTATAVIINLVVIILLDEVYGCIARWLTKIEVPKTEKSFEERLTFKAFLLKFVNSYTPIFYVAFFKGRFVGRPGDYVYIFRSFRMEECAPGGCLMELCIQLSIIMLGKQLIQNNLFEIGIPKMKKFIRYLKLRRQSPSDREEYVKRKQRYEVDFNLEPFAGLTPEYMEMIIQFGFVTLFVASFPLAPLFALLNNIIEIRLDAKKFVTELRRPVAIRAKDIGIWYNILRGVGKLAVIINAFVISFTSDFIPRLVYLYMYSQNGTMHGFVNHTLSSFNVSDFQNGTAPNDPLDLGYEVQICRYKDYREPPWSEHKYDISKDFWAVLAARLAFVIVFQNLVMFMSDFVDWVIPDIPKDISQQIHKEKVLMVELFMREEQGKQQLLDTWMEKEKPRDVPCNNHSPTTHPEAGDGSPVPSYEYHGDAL

This assay has as its target Anoctamin-1 (Mus musculus) (UniProt Q8BHY3). Kind of assay: TMEM16A chloride channel inhibitors, primary screen, cell-based, HTS (AID 588511).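 As to normalized B-score (activity score, 25-100; higher = stronger inhibition): score derived from kinetic fluorescence span divided by baseline fluorescence per well.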 As to conditions: HEK293 TMEM16A/YFP iodide influx fluorescence, ionomycin; at 10 µM.
As to `O=c1cc(C(F)(F)F)[nH]c(=O)n1C1CCCCC1`, the normalized B-score (activity score, 25-100; higher = stronger inhibition) was 25 (active).
Turning to `COC(=O)C1=C(C)NC2=C(C(=O)c3ccccc32)C1c1ccc(-c2ccc(C(=O)O)cc2)o1` (centres undefined), the normalized B-score (activity score, 25-100; higher = stronger inhibition) is 25 (active).
With `O=C(CC(Cc1ccccc1)C(=O)O)NCCc1ccc2c(c1)OCO2` (centres undefined) the entry was “inactive”; with `CCOC(=O)C1=C(CN2CCCCCC2)NC(=O)NC1c1cccc([N+](=O)[O-])c1` (centres undefined), “inactive”; with `O=C(NCCN1CCOCC1)c1ccc2c(c1)N(Cc1ccc(Cl)cc1)CCS2`, “inactive”.
The same measure for `COc1cc(CC(=O)NCc2cccs2)cc(OC)c1OC`: “inactive”; for `COc1ccc(NC(=O)C2COc3ccccc3O2)cc1` (centres undefined): “inactive”.
With `O=C(O)c1ccc(-n2nc(-c3ccccc3)c3ccccc3c2=O)cc1` the entry was “inactive”; with `O=C(NC(=S)Nc1ccccc1C(=O)O)c1ccc(-c2ccc(Br)cc2)o1`, 100 (active); with `O=C(O)c1ccccc1NC(=O)c1ccccc1-c1ccccc1C(=O)O`, “inactive”.
As to `OCC[C@H]1C[C@@H](O)[C@H](O)[C@]2(OCCCc3ccccc32)O1`, the normalized B-score (activity score, 25-100; higher = stronger inhibition) result is “inactive”.
On to `Cc1cccc(CSc2nc3c(c(=O)n2C)SCC3)c1`, for which the normalized B-score (activity score, 25-100; higher = stronger inhibition) is 25 (active).
With `COc1cccc(CNS(=O)(=O)c2ccc3c(c2)CC(C)N3C(C)=O)c1` (centres undefined) the entry was “inactive”.
Take `O=C(Cc1c(F)cccc1Cl)Nc1ccc(-n2cnnn2)cc1`: the normalized B-score (activity score, 25-100; higher = stronger inhibition) entry is “inactive”.
With `Cn1c2c(c(=O)n(C)c1=O)C(c1cccc([N+](=O)[O-])c1)Nc1ccccc1O2` (centres undefined) the entry was “inactive”; with `O=S(=O)(N1CCCCC1)N1CCNCC1`, “inactive”.
As for `O=C(N/N=C/c1cccc(OCc2ccccc2)c1)c1ccc(Br)o1`, the normalized B-score (activity score, 25-100; higher = stronger inhibition) result is “inactive”.
For `Cc1ccc(OCc2nc(C#N)c(N3CCCC3)o2)cc1`, the normalized B-score (activity score, 25-100; higher = stronger inhibition) entry is “inactive”.
With `Oc1cc2c(cc1O)CN(C(=S)NCCc1ccc(Cl)cc1)CCC2` the figure was 25 (active); with `O=C(CNC(=O)c1ccccc1)Oc1ccc([N+](=O)[O-])cc1`, “inactive”; with `CCOC(=O)C1Nc2ccc(C(F)(F)F)cc2C2C=CCC12` (centres undefined), “inactive”.
For the compound `Cn1c(=O)cc(OCCCC(=O)N2CCN(Cc3ccc4c(c3)OCO4)CC2)c2ccccc21`, the normalized B-score (activity score, 25-100; higher = stronger inhibition) entry is “inactive”.
As for `Cc1ccc(C)c(OCCC(=O)OCC(=O)NC(=O)NCc2ccccc2)c1`, the normalized B-score (activity score, 25-100; higher = stronger inhibition) result was “inactive”.
With `Cc1ccc(-c2csc(-c3cc(C)on3)n2)cc1` the entry was “inactive”; with `O=C(CCN1C(=O)c2ccccc2C1=O)C1=NN[C@@H]2C(=O)N(c3ccc(F)cc3)C(=O)[C@H]12`, “inactive”.
For `COc1ccc(NC(=S)NCc2cccs2)c(OC)c1`, the normalized B-score (activity score, 25-100; higher = stronger inhibition) entry is “inactive”.
The same measure for `Cc1oc(-c2ccccc2F)nc1CS(=O)CC(=O)NCCN1CCCCC1C` (centres undefined): “inactive”.
For `O=C(O)c1ccc(Cn2c(=S)[nH]c3cc(Cl)ccc3c2=O)cc1`, the normalized B-score (activity score, 25-100; higher = stronger inhibition) result is “inactive”.
In the case of `COCCCNC(=O)c1ccc(CNS(=O)(=O)c2ccc(NC(C)=O)cc2)cc1`, the normalized B-score (activity score, 25-100; higher = stronger inhibition) result is “inactive”.
Consider `CC12CCC(C(=O)N(c3cccc(Cl)c3)C1=O)C2(C)C` (centres undefined), for which the normalized B-score (activity score, 25-100; higher = stronger inhibition) entry is “inactive”.
As to `CCOC(=O)C1=C(c2ccc(OC)cc2)C(=O)c2ccccc2C1=O`, the normalized B-score (activity score, 25-100; higher = stronger inhibition) result is “inactive”.
Consider `O=C(Nc1cccc2ccccc12)N1CCN(Cc2ccc3c(c2)OCO3)CC1`, for which the normalized B-score (activity score, 25-100; higher = stronger inhibition) entry is “inactive”.
As to `Cc1ccc(CN(C)CC(=O)Nc2cccc([N+](=O)[O-])c2)o1`, the normalized B-score (activity score, 25-100; higher = stronger inhibition) entry is “inactive”.
The same measure for `CCC(C)c1ccccc1NC(=O)CN(C)CC(=O)Nc1ccccc1SC` (centres undefined): “inactive”.
With `CCc1c(C)sc(NC(=O)c2cccs2)c1C(N)=O` the entry was “inactive”; with `COC(=O)CNS(=O)(=O)c1ccc(OC)cc1`, “inactive”.
For the compound `COC(=O)c1ccccc1NC(=S)NC(=O)c1ccccc1F`, the normalized B-score (activity score, 25-100; higher = stronger inhibition) entry was “inactive”.
As to `Cc1ccccc1OCC(=O)NNC(=O)c1cc(S(=O)(=O)N(C)C)ccc1N1CCCC1`, the normalized B-score (activity score, 25-100; higher = stronger inhibition) entry is “inactive”.
The same measure for `CC(=O)N1CCCc2cc(S(=O)(=O)N3CCCC(C(=O)NCc4ccc(Cl)cc4)C3)ccc21` (centres undefined): “inactive”; for `CC(=O)c1cccc(NC(=O)N2CCCC2C(=O)NCCC(C)C)c1` (centres undefined): 25 (active); for `O=C(N/N=C/c1ccc([N+](=O)[O-])o1)c1cccc(S(=O)(=O)N2CCOCC2)c1`: “inactive”.
With `Cc1ccc(C2C3=C(Nc4[nH]n(-c5ccccc5)c(=O)c42)c2ccccc2C3=O)cc1` (centres undefined) the entry was “inactive”; with `O=C(Nc1ccccc1)Nc1nnc(COc2ccccc2F)s1`, “inactive”; with `O=C1CCC(=O)N(O)CCCCCNC(=O)CCC(=O)N(O)CCCCCNC(=O)CCC(=O)N(O)CCCCCN1`, “inactive”.
On to `COc1ccc(-n2ncc3c2CC(C)(C)CC3NC(=O)CCc2c(C)nn(C)c2C)cc1` (centres undefined), for which the normalized B-score (activity score, 25-100; higher = stronger inhibition) result is “inactive”.
For the compound `CCC1(C)Cc2c(sc3[nH]c(=S)n(Cc4ccccc4)c(=O)c23)CO1` (centres undefined), the normalized B-score (activity score, 25-100; higher = stronger inhibition) entry was “inactive”.
Take `Cc1oc2c(F)c(F)c(F)c(F)c2c1S(=O)(=O)Nc1cccc(C(F)(F)F)c1`: the normalized B-score (activity score, 25-100; higher = stronger inhibition) was 100 (active).
On to `CCOC(=O)C1=C(CN2CCc3ccccc32)NC(=O)NC1c1cccc([N+](=O)[O-])c1` (centres undefined), for which the normalized B-score (activity score, 25-100; higher = stronger inhibition) was 25 (active).
With `COc1ccc(-c2nn(C)c(=O)c3ccccc23)cc1NC(=O)COc1ccccc1`, the normalized B-score (activity score, 25-100; higher = stronger inhibition) result was “inactive”.
With `Cc1ccc2c(c1)N(CC(=O)N1CCCc3ccccc31)C(=O)C(C)O2` (centres undefined) the figure was 100 (active); with `COc1ccc(Cl)cc1NC(=O)CN(C)C(=O)c1cc2ccccc2cc1OC`, “inactive”; with `CN(C(=O)COC(=O)c1ccc(Br)o1)c1c(N)n(Cc2ccccc2)c(=O)[nH]c1=O`, “inactive”.
For `Cc1ccc(NC(=O)c2nc[nH]c2C(=O)N[C@@H](CCCCNC(=O)OC(C)(C)C)C(=O)OC(C)(C)C)cc1`, the normalized B-score (activity score, 25-100; higher = stronger inhibition) entry was “inactive”.
On to `O=C(CN1C(=O)C2C3C=CC(C3)C2C1=O)Nc1nc(-c2ccccn2)cs1` (centres undefined), for which the normalized B-score (activity score, 25-100; higher = stronger inhibition) entry was “inactive”.

For the origin of these results see PubChem BioAssay AID588511 (Johns Hopkins Ion Channel Center, 2011).
